The structures appear in SMILES notation. The whole screen tested about 39,000 compounds, of which about 1,500 (3.8%) were called active. Shown is part of a subset that was picked to be rich in actives.

The experiment concerns HSkMC (human skeletal muscle cells). Briefly: cytotoxicity call (relative viability < 0.9). The conditions noted are these: 10 µM.
For `CNCCc1ccc(O)c(O)c1`, the cytotoxicity call was “inactive”.

Take `Cc1nc2c(=O)n(C)c(=O)nc-2n(C)n1`: the cytotoxicity call is “active”.

Regarding `Cc1cc(N(C)C)ccc1C[C@@H](C)N`, the cytotoxicity call was “inactive”.

With `Br.COC(=O)C1=CCCN(C)C1`, the cytotoxicity call is “inactive”.

Turning to `O=C1[O][Pt]2([NH][C@@H]3CCCC[C@H]3[NH]2)[O]C1=O`, the cytotoxicity call was “active”.

Take `CC[C@@H](C(=O)[C@@H](C)[C@@H](O)[C@H](C)[C@@H]1O[C@@H]([C@@H](CC)C(=O)O)CC[C@@H]1C)[C@H]1O[C@]2(C=C[C@@H](O)[C@]3(CC[C@@](C)([C@H]4CC[C@](O)(CC)[C@H](C)O4)O3)O2)[C@H](C)C[C@@H]1C`: the cytotoxicity call was “active”.

In the case of `N#CC[N+]12CCN(CC1)CC2`, the cytotoxicity call is “inactive”.

Take `Cc1cnc(C(=O)N2C[C@H]3CNC[C@H]3C2)cn1`: the cytotoxicity call was “inactive”.

On to `Cc1ccc(C2(CN)CCCCC2)cc1`, for which the cytotoxicity call is “inactive”.

On to `NC1(c2ccc(Cl)cc2)CC1`, for which the cytotoxicity call is “inactive”.

`Cc1cc(OC(=O)N(C)C)cc(=O)n1C`: the cytotoxicity call was “inactive”.

`CC12CCC3C(CCC4(O)CC(O)CCC34C=O)C1(O)CCC2C1=CC(=O)OC1` (centres undefined): the cytotoxicity call is “active”.

As for `O=C1C[C@H](c2ccccc2)[C@@H]2CNCCN12`, the cytotoxicity call is “inactive”.

As to `COc1ccc(C2(CN)CCCC2)cc1`, the cytotoxicity call is “inactive”.

In the case of `CC(C)(C)OC(=O)N[C@H]1[C@@H]2CNC[C@@H]21`, the cytotoxicity call is “inactive”.

Take `CCCCCCCCCCCCCC(=O)O[C@@H]1[C@@H](C)[C@@]2(O)[C@@H](C=C(CO)C[C@]3(O)C(=O)C(C)=C[C@@H]23)[C@@H]2C(C)(C)[C@]12OC(C)=O`: the cytotoxicity call is “active”.

In the case of `CO[C@H]1[C@@H](O)C[C@@H](O[C@H]2[C@@H](O)C[C@@H](O[C@H]3[C@@H](O)C[C@@H](O[C@H]4CC[C@@]5(C)[C@@H](CC[C@H]6[C@@H]5C[C@@H](O)[C@@]5(C)[C@H](C7=CC(=O)OC7)CC[C@@]65O)C4)O[C@@H]3C)O[C@@H]2C)O[C@@H]1C`, the cytotoxicity call is “active”.

On to `CO[C@H]1[C@@H](O)[C@@H](C)O[C@H](O[C@H]2CC[C@@]3(C)[C@H]4CC[C@@]5(C)[C@@H](C6=CC(=O)OC6)CC[C@]5(O)[C@@H]4CC[C@]3(O)C2)[C@@H]1O`, for which the cytotoxicity call was “inactive”.

Take `CC1=C[C@H]2[C@]3(O)[C@H](C=C(CO)C[C@]2(O)C1=O)[C@H]1C(C)(C)[C@@]1(O)[C@H](O)[C@@H]3C`: the cytotoxicity call is “inactive”.

`N[C@@H](c1ccccc1)[C@H](O)c1ccccc1`: the cytotoxicity call was “inactive”.

For the molecule `CC(=O)OC1C2CCC3C(C)(O)C4CC(O)C(C)(C)C4(O)C(O)CC13CC2(C)O` (centres undefined), the cytotoxicity call is “inactive”.

For the molecule `C=C(C)[C@H]1O[C@H]2CC[C@@]3(C)[C@@](O)(CC[C@H]4[C@@H]5OC(C)(C)[C@H]6C[C@@H]7C(=C)Cc8c(Cl)cc9[nH]c(c5c9c8[C@@]76O)[C@@]43C)[C@]23O[C@@H]3[C@H]1O`, the cytotoxicity call was “inactive”.

As to `CC(=O)OC1CCC2(C)C(=CCC3C4CCC(=O)C4(C)CCC32)C1` (centres undefined), the cytotoxicity call was “inactive”.

Take `CNC(=O)Oc1ccc2c(c1)C1(C)CCN(C)C1N2C` (centres undefined): the cytotoxicity call was “inactive”.

The record behind these values is the antibiotic and cytotoxicity screens of Wong et al. (2023).
